The values below come from PubChem BioAssay (NCI).

Each structure is given as a SMILES string. Where “and” joins values, the source holds several entries; their conditions need not be identical. Identical values can stand only once. Compounds without any hit were thinned out: in the full panel of roughly 83,000, 20% have a hit.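 For each line, cells grew in 96-well plates with the test compound present at a single concentration for 48 hours.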 Calls of active or inactive are those of the source. Rule for the calls: active = growth percent below 10; inactive = the rest.

The subject of this experiment is HL-60(TB) leukemia. In words: NCI-60 one-dose screen, 48 h (100 = growth as untreated, 0 = no growth, -100 = all killed). Particulars: 10 µM unless noted.
As for `N/C(=N\C(N)=N\c1nc2ccccc2s1)c1ccc2ccccc2c1`, the growth was 99.8% (inactive).
In the case of `CC(C)NC(=O)c1cc(-c2ccc(NC(=O)Nc3ccc(N4CCOCC4)c(C(F)(F)F)c3)cc2)nc2cccnc12` it was 12.6% (inactive); in that of `COc1cc(/C=N/n2cnc3oc(-c4ccccc4)cc3c2=N)cc(CN2CCN(C)CC2)c1O`, 110% (inactive); in that of `c1ccc(-c2n(Cc3ccc4ccccc4c3)c3c4ccccc4c4ccccc4c3[n+]2Cc2ccc3ccccc3c2)cc1`, -61.4% (active).
In the case of `N[C@@H](Cc1cn(-c2c3ccccc3nc3ccccc23)nn1)C(=O)O` it was 95.5% (inactive).
Consider `CCCCOc1ccc(S(=O)(=O)N2CCN(c3nc(C)cc(N4CCOCC4)n3)CC2)cc1`, for which the growth was 20.3% (inactive).
On to `C=C(C)[C@@H]1CC[C@]2(C(=O)NCCCN(CCC#N)CCC#N)CC[C@]3(C)[C@H](CC[C@@H]4[C@@]5(C)CCC(=O)C(C)(C)[C@@H]5CC[C@]43C)[C@@H]12`, for which the growth was 96.3% (inactive).
In the case of `CC(c1ccccc1)N1CSc2nc3ncncc3n2C1` (stereo not given) it was 17.4% (inactive).
In the case of `COc1ccc(-c2nc(C#N)c(N3CCC(S(=O)(=O)N4CCOCC4)CC3)o2)cc1` it was 117% (inactive); in that of `O=C(Cn1cc(-c2ccccc2)nn1)Nc1nc(-c2ccc(Cl)cc2)cs1`, 89.7% (inactive); in that of `CC(=O)OCCCCN1C=C/C(=C\C(=O)n2ccc3ccccc32)c2ccccc21`, 98.6% (inactive).
Consider `NC(N)=NS(=O)(=O)c1ccc(N=NC2C(=O)NN(c3ccccc3)C2=O)cc1` (stereo not given), for which the growth is 107% (inactive).
Regarding `CC1=Cc2ccccc2OC12C=Cc1ccccc1O2` (stereo not given), the growth is 106% (inactive).
In the case of `CC(C)Sc1nc(NC2CC2)c(C#N)c(-c2ccccc2)n1` it was 112% (inactive); in that of `C#C[C@]1(O)CC[C@H]2[C@@H]3CC=C4c5sc(Nc6cc(OC)ccc6OC)nc5CC[C@]4(C)[C@H]3CC[C@@]21C`, -5.2% (active).
For the compound `O=C1[C@H]2Cc3c([nH]c4ccccc34)[C@H](c3ccc(Cl)cc3)N2C(=O)CN1C1CCN(Cc2c(Cl)cccc2Cl)CC1`, the growth is 62.1% (inactive).
In the case of `CC(C)(C)Nc1nc2c(OCCc3ccccc3)cccn2c1-c1ccccc1Cl` it was -31.6% (active).
In the case of `IP(CCCCCCCCCCSc1n(Cc2ccc3ccccc3c2)c(-c2ccccc2)c(-c2ccccc2)[n+]1Cc1ccc2ccccc2c1)(c1ccccc1)(c1ccccc1)c1ccccc1` it was -62.5% (active).
In the case of `CC1(C)CC[C@]2(C(=O)O)CC[C@]3(C)C(=CCC4[C@@]5(C)C[C@@H](O)[C@@H]6OC(c7cccc([N+](=O)[O-])c7)OC[C@@]6(C)C5CC[C@]43C)C2C1` (stereo not given in full) it was 42.5% (inactive); in that of `Cn1cc(CNc2nc3ccc(OC/C(=C/F)CN)cc3o2)ccc1=O`, 101% (inactive); in that of `FC(F)(F)c1cc(Nc2cccc(Oc3ccc(NC4=NCCN4)nc3)c2)ccc1Cl`, -52.5% (active).
Turning to `CC(=C(c1ccc(OCCN(C)C)cc1)c1ccc(OCCN(C)C)cc1)c1ccc(Cl)cc1`, the growth was -53.5% (active).
`CCOc1ccc2nc(NC(=O)Nc3ccccc3C)sc2c1`: the growth was 15.3% (inactive).
Take `O=C(/C=C/c1cccc(Br)c1)c1cccc(OCCCCOc2cccc(C(=O)/C=C/c3cccc(Br)c3)c2)c1`: the growth was 95.3% (inactive).
For the compound `O=C(CCCCCCN1CC(=O)N2[C@@H](c3ccc(Cl)c(F)c3)c3[nH]c4ccccc4c3C[C@H]2C1=O)NO`, the growth was 85.1% (inactive).
In the case of `COc1ccc(Oc2ccc(/C=N/NC(=O)CSc3nc4ccccc4c(=O)n3-c3ccc(Cl)cc3)cc2)cc1` it was 104% (inactive); in that of `CCCCCCCCCC(=O)NC(C)(C)C(=O)N1CCC[C@H]1C(=O)N[C@@H](CC(C)C)C(=O)N[C@@](C)(CC)C(=O)N[C@@H](CCC(N)=O)C(=O)N[C@H](CCC(N)=O)C(=O)NC(C)(C)C(=O)NC(C)(C)C(=O)N[C@@H](CCC(N)=O)C(=O)N[C@H](CC(C)C)C(=O)N[C@H](CO)CC(C)C`, -76.7% (active) and -39.4% (active).
In the case of `COc1cc(OC)c(S(N)(=O)=O)cc1C(=O)/C=C/c1ccc(Cl)cc1` it was -9% (active); in that of `O=C1Nc2cc(OC(F)(F)F)ccc2Oc2ccc(-c3ccnc(N4CC[C@H](O)C4)c3)cc21`, -23.6% (active); in that of `COc1ccc(Cn2cc3c(c2-c2ccccc2)CCCc2cnoc2-3)cc1[N+](=O)[O-]`, 27% (inactive).
In the case of `COc1cc(-c2nc(-c3ccccc3)[nH]c2-c2ccnc(NCCCNS(=O)(=O)c3cccc(F)c3)n2)ccc1F` it was 94.8% (inactive); in that of `CC(C)c1ccc(NCc2cn(-c3ccc(C(=O)O)cc3)nc2-c2cc(C(F)(F)F)cc(C(F)(F)F)c2)cc1`, 83.1% (inactive); in that of `O=C(Nc1cc(Cl)cc(Cl)c1)Nc1nc2ccc([N+](=O)[O-])cc2s1`, -50.1% (active).
For the compound `O=S(=O)(NCCNc1nccc(-n2cnc3ccccc32)n1)c1ccc(Cl)cc1`, the growth is 113% (inactive).
For the compound `COc1ccc(C2C(C#N)=C(N)Oc3c2sc2ccc(C)cc32)cc1` (stereo not given), the growth is 12.5% (inactive).
In the case of `CCc1cccc2c3c(sc12)C(c1ccc(Cl)cc1)C(C#N)=C(/N=C/c1ccc(Cl)cc1)O3` (stereo not given) it was -6.78% (active); in that of `CN(c1ccc(Cl)cc1)S(=O)(=O)c1ccc(-c2cnc(C3CC3)o2)cc1`, -15.9% (active).
Turning to `COc1ccc(-c2nc(SCC(C)C)nc(N/N=C\c3cccc([N+](=O)[O-])c3)c2C#N)cc1`, the growth was 85.1% (inactive).
In the case of `COc1cc(O)c2c(c1)/C=C/C[C@H](O)[C@H](O)C(=O)/C=C\C[C@H](C)OC2=O` it was -9.6% (active); in that of `Cc1ccc(Cc2cnc(NC(=O)/C(C#N)=C/c3ccc(-c4ccc(Cl)cc4)o3)s2)cc1`, 88.5% (inactive).
